# Mtb RmlCD inh: M. tuberculosis RmlC/RmlD inhibition. inhibition, % at 3.6 µM. P9WH09+P9WH11. RmlC+RmlD coupled enzyme assay, percent inhibition; primary screen in compound mixtures. 0.03% of 160,000 active; in the data active = inhibition mostly above about 34%, no sharp cut-off
# Target sequence (P9WH09 whole entry, looked up): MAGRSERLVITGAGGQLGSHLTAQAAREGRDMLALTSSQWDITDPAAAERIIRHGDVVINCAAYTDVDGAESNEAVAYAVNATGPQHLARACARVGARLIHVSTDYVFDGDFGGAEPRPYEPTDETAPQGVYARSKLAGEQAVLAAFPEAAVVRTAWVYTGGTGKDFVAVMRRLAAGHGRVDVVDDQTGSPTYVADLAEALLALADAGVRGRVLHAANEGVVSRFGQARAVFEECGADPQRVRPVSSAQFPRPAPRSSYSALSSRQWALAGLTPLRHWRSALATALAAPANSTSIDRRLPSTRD
# Target sequence (P9WH11 whole entry, looked up): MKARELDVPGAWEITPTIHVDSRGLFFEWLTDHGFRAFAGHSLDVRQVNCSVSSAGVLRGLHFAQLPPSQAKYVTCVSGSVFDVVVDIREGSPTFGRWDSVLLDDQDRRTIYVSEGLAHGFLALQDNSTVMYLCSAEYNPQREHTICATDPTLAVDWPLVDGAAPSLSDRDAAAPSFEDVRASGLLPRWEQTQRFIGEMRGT
# YopH PTP inh: YopH (Yersinia) phosphatase inhibition | fluorescence Ex485/Em525 | inhibition, % (no concentration beside the values) | 0.16% of 140,000 active; in the data active = inhibition above about 50%
# Active calls of the source: *; / = not tested or not shown. This excerpt belongs to a sample that is enriched for hits.
SMILES,Mtb RmlCD inh,YopH PTP inh
COc1ccc(N2C(=O)[C@@H]3[C@H](C2=O)[C@H]2c4ccccc4C=CN2[C@@H]3C(C)=O)cc1,/,60.5*
CCOc1cc(S(=O)(=O)NCc2ccccc2)ccc1Br,-8.1,/
COc1cc(/C=N/Nc2ccc(Cl)c(C(=O)O)c2)ccc1OCC(=O)N1C(C)CCCC1C (configuration not stated),-13.9,/
CC(=O)c1ccc(NC(=S)Nc2cccc(Cl)c2C)cc1,-1.8,/
COCCCn1c(N)c(C(=O)OCCOC)c2nc3ccccc3nc21,/,50.6*
Cc1cnccc1CNC(=O)CC1C(=O)NCCN1CC(C)(C)C (configuration not stated),-8.2,/
O=C(c1ccco1)N1CCN(CC(=O)N2CCCc3c2c(=O)oc2ccc(O)cc32)CC1,13.1,52.6*
O=C(NCc1ccco1)C1CCCN(S(=O)(=O)Cc2ccccc2)C1 (configuration not stated),/,-23.8
COc1cc(NCc2ccccc2O)c2ncccc2c1,6.3,/
O=C(NC1(O)C(=O)c2ccccc2C1=O)c1ccccc1,/,102.1*
CC1(C)CC(=O)C(C(C2=C(O)CC(C)(C)CC2=O)c2ccc(O)c([N+](=O)[O-])c2)=C(O)C1,3.2,/
O=C(CC1C(=O)NCCN1Cc1cccc(Oc2ccccc2)c1)NCCCn1cccn1 (configuration not stated),-0.3,/
C=CCOC(=O)C1=C(C)NC(=O)NC1/C=C/c1ccccc1 (configuration not stated),/,-41.3
O=C(CN1CCN(S(=O)(=O)c2ccccc2F)CC1)Nc1ccccc1C(=O)c1ccccc1,13.7,/
COc1ccc2c(c1OC)C(=O)OC2C1c2c(cc3c(c2OC)OCO3)CCN1C (configuration not stated),18.7,-19.6
C/C(CC(=O)Nc1cccc(Cl)c1Cl)=N\NC(=O)c1ccccc1N,7.0,/
CCN1c2ccccc2N(C)C1(C)c1ccccc1 (configuration not stated),0.1,92.2*
Cc1nn(-c2ccccc2)nc1C(N)=O,-6.6,/
CC(CNS(=O)(=O)c1ccccc1)(c1ccccc1)N1CCCCC1 (configuration not stated),-6.0,/
COC(=O)Cc1c(C)c2cc(Cl)c(OC(=O)c3ccco3)cc2oc1=O,21.2,-18.2
Cc1ccc(-c2nnc(SCC(=O)n3c4c(c5ccccc53)CCCC4)o2)cc1,12.6,-17.1
CCC(=O)Oc1ccc2oc(=O)cc(C)c2c1,-10.6,40.1
O=C(CN1C(=O)C2CC=CCC2C1=O)Nc1nnc(SCc2ccc(Cl)cc2)s1 (configuration not stated),-3.1,75.8*
Cc1ccsc1C(C(=O)NC(C)(C)C)N(C(=O)c1csnn1)c1ccccc1 (configuration not stated),5.9,/
CC(=O)[C@@H]1[C@@H]2C(=O)N(Cc3ccccc3)C(=O)[C@@H]2C2c3ccccc3C=CN21 (some centres not stated),100.2,35.2
SMILES,Mtb RmlCD inh,YopH PTP inh
O=C(NC1CCCCC1)C1CC(=O)N(c2cccc([N+](=O)[O-])c2)C1 (configuration not stated),2.8,/
CC(Oc1ccc(Cl)cc1Cl)C(=O)Nc1ccc(OCC(=O)O)cc1 (configuration not stated),-9.7,/
NC(=O)c1nn(-c2ccccc2)nc1N,78.9*,3.7
CN1C(=O)N(C)C2(c3ccccc3)NC(=O)NC12c1ccccc1 (configuration not stated),-4.2,-25.8
[O-]/[N+](=C\c1cccc(Br)c1)c1ccccc1,-6.2,/
COc1ccc(NC(=O)/C(=C/c2cccnc2)NC(=O)c2cccs2)cc1,/,53.3*
Cc1c(N2CCCC2)cc2c(c1NC(=O)c1ccccc1Cl)C(C)(C)CC2(C)C,-3.2,/
CC1(/[N+]([O-])=C/c2ccc(F)cc2)CCCCC1=O (configuration not stated),-3.7,/
O=C(NC(=S)N1CCOCC1)c1cc2ccccc2o1,8.9,/
COc1ccc(OC)c(-c2csc(N3CCC(c4ccccc4)CC3)n2)c1,12.3,/
COC(=O)NC(C)N1C(=O)C2C3C=CC(C3)C2C1=O (configuration not stated),6.6,/
CCOC(=O)/C(=N\Nc1ccccc1)P(=O)(c1ccccc1)c1ccccc1,2.2,/
Cc1ccc(C)c(C(C)NC(=O)c2ccc(Br)o2)c1 (configuration not stated),-16.1,/
CC(=O)Nc1cc(OC(C)=O)c2nonc2c1OC(C)=O,/,75.9*
Cc1ccc2c(C)[nH]c(=O)cc2c1,/,89.6*
COC(=O)c1ccccc1NC(=S)N(Cc1ccc2c(c1)OCO2)Cc1cc2ccc(OC)cc2[nH]c1=O,-13.7,-32.4
COc1cc(/C=N/Nc2nc(=O)[nH]nc2C)cc([N+](=O)[O-])c1O,14.1,/
CC(=O)Nc1sc(N/N=C/c2ccc(N(C)C)cc2)nc1-c1ccc(C)cc1,63.6*,/
COc1ccc(/C=C/C(=O)NC(=S)N2CCSCC2)cc1,-0.8,/
COc1ccc2c(c1)C=C(CN1CCN(C3CCCC3)C(CCO)C1)CO2 (configuration not stated),-11.2,/
CCNC(=O)c1cc2c(=O)n3cccc(C)c3nc2n(CCc2ccccc2)c1=N,32.2*,-13.6
CCO/C=C1\C(=O)N(c2ccccc2)C(=O)c2ccccc21,10.9,89.1*
O=C(c1cccs1)N1CCN=C1SCc1cccnc1,-9.8,50.5*
COc1ccc2c(c1)CCc1cc(C(=O)N3CCN(c4ccc(N5CCOCC5)nn4)CC3)sc1-2,-18.9,76.3*
COc1ccc(C(=O)C[n+]2cn(C(F)F)c3ccccc32)c(F)c1,-3.5,/
SMILES,Mtb RmlCD inh,YopH PTP inh
CCCCNC(=O)c1c(N)n(CCCOC)c2nc3ccccc3nc12,/,9.1
Cc1ccc(C)c2[nH]c(=O)c(CN(Cc3cccs3)C(=S)NCc3ccco3)cc12,/,-19.9
CCO/C=C1/C(=O)N(c2ccc(OC)cc2)C(=O)c2ccccc21,5.5,/
COc1cccc(-c2nc(CS(=O)(=O)CC(=O)N3CCc4ccccc4C3)c(C)o2)c1,6.8,80.3*
COc1ccc(/C=N/Nc2nc(-c3ccc(C)cc3)c(NC(C)=O)s2)cc1OC,5.3,/
CCCn1c(=N)c(C(=O)NCC2CCCO2)cc2c(=O)n3cccc(C)c3nc21 (configuration not stated),108.9*,-44.3
CCOc1cc(CNc2ccc(N3CCCC3)cc2)cc(Cl)c1OC,/,74.0*
C=CCOC(=O)/C=C/C(=O)NC(N)=O,-18.6,/
CC(=O)Nc1nonc1NC(C)=O,0.1,-5.5
O=C(CN(C(=O)c1csnn1)c1cccc2ccccc12)NC1CCCC1,-3.8,/
O=C(NCc1ccccc1)C1CCCN1S(=O)(=O)c1cccc2cccnc12 (configuration not stated),/,80.2*
CCOC(=O)Cn1nc(-c2ccccc2)nc1-c1ccccc1,52.3,-8.8
O=C(O)Cc1c[nH]c2cccc(O)c12,6.4,/
O=C(c1cc2c(=O)n3ccccc3nc2s1)N1CCc2ccccc2C1,-12.0,/
N#C/C(=C\c1ccncc1)c1nc2ccccc2[nH]1,34.5*,/
CC1(C)CC(=O)C=C(C(=O)N2CCCC(C(=O)c3cccc(Cl)c3)C2)O1 (configuration not stated),-8.1,/
COc1ccc(/C=C(/NC(=O)c2ccc([N+](=O)[O-])cc2)C(=O)NC(C)(C)C)cc1,3.7,/
CC(=O)Nc1sc(/C(C#N)=C/c2ccc(Cl)c(Cl)c2)nc1-c1ccc(C)cc1,75.4*,-7.3
COc1ccccc1C1CC(=O)NC(C)=C1C(=O)OCC(C)C (configuration not stated),/,-20.6
COC(=O)/C(=C/Nc1cccc2ccccc12)[N+](=O)[O-],99.6*,-16.7
O=C(NC1CCCC1)C1CCCN1S(=O)(=O)c1cccc2cccnc12 (configuration not stated),7.5,-38.1
N=c1oc2ccc3ccccc3c2cc1C(N)=S,6.6,/

# High-throughput results from PubChem.
